Reference: PubChem BioAssay (EPA / NIEHS)
Where “and” joins values, the source holds several entries; their conditions need not be identical. Identical values can stand only once. More than one record can exist for a structure, and the calls need not agree. Calls of active or inactive are those of the source. How the source made its calls: active means hit-call score of the fitted dose curve at least 0.9, where 1 is the maximum; inactive means score below 0.9.

Experiment: ATG_BRE_CIS: Attagene CIS-FACTORIAL HepG2 Assay for human Bone Morphogenetic Protein (BMP) Response Element (BRE) (AID 2282933)
Conditions: HepG2 BMP response element reporter, Attagene transcription factor profiling; actives raise or lower the signal
Procedure: ATG_CIS is a cell-based, multiplexed-readout assay that uses HepG2, a human liver cell line, with measurements taken at 24 hours after chemical dosing in a 24-well plate.ATG_BRE_CIS is one of 52 assay component(s) measured or calculated from the ATG_CIS assay. It is designed to make measurements of mRNA induction, a form of inducible reporter, as detected with fluorescence intensity signals by Reverse transcription polymerase chain reaction (RT-PCR) and Capillary electrophoresis technology.Data from the assay component ATG_BRE_CIS was analyzed into 1 assay endpoint. This assay endpoint, ATG_BRE_CIS, was analyzed with bidirectional fitting relative to DMSO as the negative control and baseline of activity. Using a type of inducible reporter, measures of mRNA for gain or loss-of-signal activity can be used to understand the reporter gene at the transcription factor-level as they relate to the gene SMAD1. Furthermore, this assay endpoint can be referred to as a primary readout, because this assay has produced multiple assay endpoints where this one serves a reporter gene function. To generalize the intended target to other relatable targets, this assay endpoint is annotated to the dna binding intended target family, where the subfamily is Smad protein.
Human liver HepG2 cells are transiently transfected with multiple reporter transcription units (MRTUs) in 6-well plates using FuGene 6 reagent (Roche; 3 ml FuGene/1 mg DNA). The MRTU constructs are regulated by a cis-regulating element (promoter). […] A major difference between the CIS and TRANS system is that in CIS activities of endogenous TFs are measured, whereas the TRANS assay evaluates changes in activities of exogenous, chimeric NR-Gal4 proteins. […] At the end of 24 hour incubation, total RNA was isolated using TriZol reagent (Invitrogen). The isolated RNA is then reverse-transcribed using oligo(dT) primer and Mo-MLV reverse transcriptase (Invitrogen) with DNAse I (Ambion) treatment for 30 min. The one-tenth of the produced cDNA was amplified by PCR using Taq DNA polymerase (Invitrogen) and two reporter sequence-specific primers. The PCR products were fluorescently labeled by primer extension with 6-arboxyfluorescein (6-FAM) 5'-labeled reporter sequence-specific primer (2 min at 95 C, 20 s at 68 C and 10 min at 72 C) and these products were digested with 5U of HpaI (New England Biolabs) for 2h at 37 C. The fragments were purified using Qiaquick PCR columns (Qiagen), analyzed on an ABI 3130xL genetic analyzer (Applied Biosystems) with peak positions identified by using a set of X-rhodamine (ROX)-labeled MapMarker1000 molecular weight standards (BioVentures). The raw capillary electrophoresis data was processed using Attagraph software (Attagene).
With `C#C[C@]1(O)CC[C@H]2[C@@H]3CCc4cc(O)ccc4[C@H]3CC[C@@]21C` the outcome was “inactive” and the AC50 was 75.6 µM (active) and 48.6 µM (active). In the case of `CC(C)Cc1ccccc1`, the outcome is reported as “inactive”. In the case of `CNC(=C[N+](=O)[O-])NCCSCc1ccc(CN(C)C)o1`, the outcome is reported as “inactive”. With `OC[C@H]1O[C@@H](O[C@H]2[C@H](O)[C@@H](O)[C@H](O)O[C@@H]2CO)[C@H](O)[C@@H](O)[C@H]1O` the outcome was “inactive”. In the case of `OC[C@@H](O)[C@H](O)[C@@H](O)[C@@H](O)CO`, the outcome is reported as “inactive”. For `CC(=O)CCC(=O)O`, the outcome was “inactive”. With `CC(=O)CC(C)(C)C1CCCCC1` the outcome was “inactive”. For `CC1(C)CC(=O)CC(C)(C)N1`, the outcome was “inactive”. In the case of `CCC(=O)OCC=Cc1ccccc1`, the outcome is reported as “inactive”. In the case of `NCCN1CCNCC1`, the outcome is reported as “inactive”. With `O=c1cc(-c2ccc(O)cc2)oc2cc(O)cc(O)c12` the outcome was “inactive”. In the case of `C=C1CC[C@H]2O[C@]2(C)CC[C@@H]2[C@@H]1CC2(C)C`, the outcome is reported as “inactive”. In the case of `COc1ccc(C(C)=O)cc1`, the outcome is reported as “inactive”. In the case of `c1ccc(OCCOc2ccccc2)cc1`, the outcome is reported as “inactive”. In the case of `COc1cc(OC)c2ccc(=O)oc2c1`, the outcome is reported as “inactive”. In the case of `CCCCCCCCCCCCOCCOS(=O)(=O)O`, the outcome is reported as “inactive”. For `O=c1cc[nH]cc1`, the outcome was “inactive”. In the case of `C=C(C)CCCC(C)CCO` (stereo not given), the outcome is reported as “inactive”. For `C[N+](C)(C)CCO`, the outcome was “inactive”. With `Cc1ccc(C(C)(C)O)cc1` the outcome was “inactive”. For `CC(=O)N(C)C`, the outcome was “inactive”. With `CC(C)CCOC(=O)CC(C)C` the outcome was “inactive”. With `CCCCCCCC(=O)N(C)C` the outcome was “inactive”. For `CC=CC(=O)C1=C(C)C=CCC1(C)C`, the outcome was “inactive”. For `Cc1cc(N)n(-c2ccccc2)n1`, the outcome was “inactive”. In the case of `CCCO[Si](OCCC)(OCCC)OCCC`, the outcome is reported as “inactive”. In the case of `O=S(=O)(O)c1cc(S(=O)(=O)O)c2c(N=Nc3ccccc3)c(O)ccc2c1`, the outcome is reported as “inactive”. In the case of `CC(O)CN` (stereo not given), the outcome is reported as “inactive”. With `CCCCOCCOCCOCCO` the outcome was “inactive”. For `C=C/C(C)=C/C/C=C(\C)CCC=C(C)C`, the outcome was “inactive”. For `C=CC(O)CCCCC` (stereo not given), the outcome was “inactive”. With `CC(C)OB(OC(C)C)OC(C)C` the outcome was “inactive”. For `CCNC(=S)NCC`, the outcome was “inactive”. For `c1coc(CNc2ncnc3nc[nH]c23)c1`, the outcome was “inactive”. With `CCCCCC#CC(=O)OC` the outcome was “inactive”. For `COc1ccccc1O`, the outcome was “inactive”. With `CC(CO)(CO)[N+](=O)[O-]` the outcome was “inactive”. For `NC(=O)c1cccnc1`, the outcome was “inactive”. For `CCOC(=O)CCCCCCCCC(=O)OCC`, the outcome was “inactive”.
